Several values for one entry are separate records, joined by “and”; a condition that tells them apart may be missing. Identical values can stand only once. Inconclusive results are not listed. Activity calls are given as the source filed them. Calls follow the shape of the dose curve; as a rule, active = well fitted inhibition curve with a large enough effect; inconclusive = small, poorly fitted or top-dose-only effect; inactive = flat fitted curve, though single readings scatter.
What was measured:
CRL-7250 = normal cell line; assay: Cytotoxic Profiling of Annotated Libraries Using Quantitative High-Throughput Screening (AID 1296008); conditions: Five cell lines viability, CellTiter-Glo ATP luminescence, 48-72 h; max response: active compounds read low; as to max response: % is scaled to controls: 0 for no effect and ±100 for the full control effect
How it was run: (§1)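 Cytotoxicity was measured as CellTiter-Glo ATP luminescence, read after 10 min at room temperature. Compound treatment of the cells lasted 48 or 72 hr at 37 degrees Celsius in a qHTS format.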

HEK293 = assay: as above; conditions: Five cell lines viability, CellTiter-Glo ATP luminescence, 48-72 h; max response: active compounds read low
How it was run: as §1

HaCat [1] = assay: as above; conditions: Five cell lines viability, CellTiter-Glo ATP luminescence, 48-72 h; max response: active compounds read low
How it was run: as §1

KB-3-1 = assay: as above; conditions: Five cell lines viability, CellTiter-Glo ATP luminescence, 48-72 h; max response: active compounds read low
How it was run: as §1

NIH3T3 = assay: as above; conditions: Five cell lines viability, CellTiter-Glo ATP luminescence, 48-72 h; max response: active compounds read low
How it was run: as §1

HACAT [2] = assay: qHTS assay to identify novel small-molecules to repurpose for Merkel cell carcinoma treatment (AID 1296009); conditions: MCC and control cell lines, CellTiter-Glo viability, 72 h; at 44.8 µM (top of the series) unless noted; as to activity change, negative = cytotoxicity: % is scaled to controls: 0 for no effect and ±100 for the full control effect
How it was run: (§2)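 Cell viability measured by CellTiter-Glo following 72 hr compound treatment at 37 degree celsius, with NPC and MIPE libraries tested in 8- and 11-point concentration series.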

MCC-13 = assay: as above; conditions: MCC and control cell lines, CellTiter-Glo viability, 72 h; series mostly up to 46 µM
How it was run: as §2

MKL-1 = assay: as above; conditions: MCC and control cell lines, CellTiter-Glo viability, 72 h; series mostly up to 46 µM
How it was run: as §2

MKL-2 = assay: as above; conditions: MCC and control cell lines, CellTiter-Glo viability, 72 h; series mostly up to 46 µM
How it was run: as §2

MCC-26 = assay: as above; conditions: MCC and control cell lines, CellTiter-Glo viability, 72 h; series mostly up to 46 µM
How it was run: as §2

HEK293T = assay: as above; conditions: MCC and control cell lines, CellTiter-Glo viability, 72 h; at 44.8 µM (top of the series)
How it was run: as §2

PAD = assay: qHTS profiling for inhibitors of Plasmodium falciparum proliferation (AID 504749); conditions: P. falciparum in erythrocytes, SYBR Green DNA, 72 h; series mostly up to 28.7 µM
How it was run: (§3)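 In a 72 h erythrocytic culture (37 C, humidified, 5% CO2) at 2.5% hematocrit and 0.3% starting parasitemia, compounds were tested; SYBR Green I in detergent lysis buffer stained parasite DNA overnight.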

PC15 = assay: as above; conditions: P. falciparum in erythrocytes, SYBR Green DNA, 72 h; series mostly up to 28.7 µM
How it was run: as §3

PC49 = assay: as above; conditions: P. falciparum in erythrocytes, SYBR Green DNA, 72 h; series mostly up to 28.7 µM
How it was run: as §3

SC27B = assay: as above; conditions: P. falciparum in erythrocytes, SYBR Green DNA, 72 h; series mostly up to 28.7 µM
How it was run: as §3

TAB113 = assay: as above; conditions: P. falciparum in erythrocytes, SYBR Green DNA, 72 h; series mostly up to 28.7 µM
How it was run: as §3

TAB165 = assay: as above; conditions: P. falciparum in erythrocytes, SYBR Green DNA, 72 h; series mostly up to 28.7 µM
How it was run: as §3

W2 = assay: as above; conditions: P. falciparum in erythrocytes, SYBR Green DNA, 72 h; series mostly up to 28.7 µM
How it was run: as §3

PC26 = assay: as above; conditions: P. falciparum in erythrocytes, SYBR Green DNA, 72 h; series mostly up to 28.7 µM
How it was run: as §3

TAB109 = assay: as above; conditions: P. falciparum in erythrocytes, SYBR Green DNA, 72 h; series mostly up to 28.7 µM
How it was run: as §3
Also: nearly all actives have a fitted effect of over 60% in size.
Potency is read from the fitted curve at half-maximal effect.

CCCC(CCC)C(=O)O
inactive: max response (CRL-7250) -7.38% and -1.13% | max response (HEK293) -7.93% and 2.58% | max response (HaCat [1]) 2.57% | outcome (HaCat [1]) | max response (KB-3-1) 5.52% and 6.84% | max response (NIH3T3) 0.659% | outcome (HACAT [2]) | Potency (MCC-13) | Potency (MKL-1) | Potency (MKL-2)

CO[C@@H]1[C@H](N(C)C(=O)c2ccccc2)C[C@H]2O[C@]1(C)n1c3ccccc3c3c4c(c5c6ccccc6n2c5c31)C(=O)NC4
active: Potency (CRL-7250) 1.48 µM | Potency (HEK293) 8.33 µM | Potency (HaCat [1]) 3.72 µM | Potency (KB-3-1) 3320 nM | Potency (NIH3T3) 1660 nM | Potency (MCC-13) 2960 nM | Potency (MCC-26) 4690 nM

O=c1[nH]c(-c2ccc(C(F)(F)F)cc2)nc2c1CSCC2
inactive: max response (CRL-7250) -16.3% | max response (HEK293) 1.09% | max response (HaCat [1]) -17.6% and -9.05% | max response (KB-3-1) 9.93% | outcome (KB-3-1) | max response (NIH3T3) -7.54% | Potency (MCC-13) | Potency (MCC-26) | Potency (MKL-1) | Potency (MKL-2)

CN(C(=O)c1ccc(F)cc1C(F)(F)F)C1CCN(c2nnc(-c3ccnn3C)c3ccccc23)CC1
inactive: max response (CRL-7250) -27.2% and -23.7% | max response (HEK293) -60.8% | max response (HaCat [1]) -6.53% | outcome (HaCat [1]) | max response (KB-3-1) -19.8% | max response (NIH3T3) -30.1% and 3.56% | outcome (HACAT [2]) | Potency (MCC-13) | Potency (MCC-26) | Potency (MKL-1) | Potency (MKL-2)

O=C(NOC[C@H](O)CO)c1ccc(F)c(F)c1Nc1ccc(I)cc1F
inactive: outcome (HEK293) | max response (KB-3-1) 4.78% and 5.99% | outcome (HEK293T)
active: Potency (CRL-7250) 3.32 µM and 3.66 µM | Potency (HaCat [1]) 8.33 µM and 23.1 nM | Potency (NIH3T3) 6510 nM

O=C(O)CCc1ccc(NCc2cccc(Oc3ccccc3)c2)cc1
inactive: max response (CRL-7250) 4.81% | outcome (HEK293) | max response (HaCat [1]) -7.54% | outcome (HaCat [1]) | max response (KB-3-1) -3.52% and 6.14% | outcome (NIH3T3) | outcome (HACAT [2]) | outcome (HEK293T) | Potency (MCC-26) | activity change, negative = cytotoxicity (MKL-1) -1.7% [at 0.00266 µM]

CCCc1nc2c(C)cc(-c3nc4ccccc4n3C)cc2n1Cc1ccc(-c2ccccc2C(=O)O)cc1
active: Potency (PAD) 1000 nM | Potency (PC15) 2510 nM | Potency (PC49) 2510 nM | Potency (SC27B) 1580 nM | Potency (TAB113) 2240 nM | Potency (TAB165) 1580 nM | Potency (W2) 1900 nM
inactive: max response (CRL-7250) -5.08% and 4.25% | outcome (HEK293) | outcome (HaCat [1]) | max response (KB-3-1) 14.7% and 4.38% | max response (NIH3T3) 1.27% | outcome (NIH3T3) | outcome (HACAT [2]) | outcome (HEK293T) | Potency (MCC-13) | Potency (MCC-26) | Potency (MKL-1) | Potency (MKL-2)

CS(=O)(=O)c1ccc(C(=O)Nc2ccc(Cl)c(-c3ccccn3)c2)c(Cl)c1
inactive: max response (CRL-7250) -4.31% and 3.97% | max response (HEK293) -6.21% | max response (HaCat [1]) -0.0394% | max response (KB-3-1) 9.49% and -9.43% | max response (NIH3T3) -17.3% and -11.2% | Potency (MCC-13) | Potency (MCC-26) | Potency (MKL-1) | Potency (MKL-2)

Clc1cccc(Cl)c1NC1=NCCN1
inactive: Potency (PAD) | Potency (PC15) | Potency (PC26) | Potency (PC49) | Potency (SC27B) | Potency (TAB109) | Potency (TAB113) | Potency (TAB165) | Potency (W2) | max response (CRL-7250) 0.663% and -4.74% | max response (HEK293) -3.7% and -4.57% | outcome (HaCat [1]) | outcome (KB-3-1) | outcome (NIH3T3) | outcome (HACAT [2]) | Potency (MCC-13) | Potency (MCC-26) | Potency (MKL-1) | Potency (MKL-2)

C[C@]1(c2nc3c(C(N)=O)cccc3[nH]2)CCCN1
inactive: max response (CRL-7250) -16.5% | max response (HEK293) -23.2% | max response (HaCat [1]) -38.2% | max response (KB-3-1) -0.184% | max response (NIH3T3) -22% | Potency (MCC-13) | Potency (MCC-26) | Potency (MKL-1) | Potency (MKL-2)

CCCc1nn(C)c2c(=O)[nH]c(-c3cc(S(=O)(=O)N4CCN(C)CC4)ccc3OCC)nc12
inactive: Potency (PAD) | Potency (PC15) | Potency (PC26) | Potency (PC49) | Potency (SC27B) | Potency (TAB109) | Potency (TAB113) | Potency (TAB165) | max response (CRL-7250) -31.4% and 2.3% | max response (KB-3-1) 4.32% | outcome (KB-3-1) | max response (NIH3T3) -19.3% and 3.51% | Potency (MCC-13) | Potency (MCC-26) | Potency (MKL-1) | Potency (MKL-2)
active: Potency (HEK293) 18.7 µM

COc1cc2c(cc1OC)CN(CCc1ccc(NC(=O)c3cccc4c(=O)c5cccc(OC)c5[nH]c34)cc1)CC2
inactive: max response (CRL-7250) 0.448% and -2.79% | max response (KB-3-1) 4.69% and -0.508% | max response (NIH3T3) 3.98% | outcome (NIH3T3) | outcome (HACAT [2]) | Potency (MCC-13) | Potency (MCC-26) | Potency (MKL-1)
active: Potency (HEK293) 11.8 µM and 7.31 µM | Potency (MKL-2) 16600 nM

Cc1cc2c(F)c(Oc3ncnn4cc(OC[C@@H](C)O)c(C)c34)ccc2[nH]1
active: Potency (HEK293) 3.72 µM
inactive: max response (CRL-7250) -47.3% | max response (HaCat [1]) -13.8% | Potency (MCC-13) | Potency (MKL-1)
